High-throughput results from PubChem BioAssay.
TDP1 cell CPT: qHTS for Inhibitors of human tyrosyl-DNA phosphodiesterase 1 (TDP1): qHTS in cells in presence of CPT | chicken DT40 Tdp1-/-;hTDP1 cells + 20 nM CPT, ATP luminescence, 48 h | Potency, µM (titrated, usually from 46.2 µM), for inactives: top-dose activity change, negative = growth inhibition, hits mostly inhibitors | actives 12% (n = 420,000); also: potency is read from the fitted curve at half-maximal effect; % is scaled to controls: 0 for no effect and ±100 for the full control effect; nearly all actives have a fitted effect of over 55% in size
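Chicken DT40 Tdp1-/- cells complemented with human TDP1, 400 cells/well, exposed to compounds plus 20 nM camptothecin for at least 48 h at 37 C; viability read as ATP content by CellTiter-Glo luminescence.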
TGFb SMAD3 inh: qHTS for Inhibitors of TGF-b. HepG2 CAGA-GFP TGF-b/SMAD3 reporter, GFP fluorescence, 18 h; TGF-beta stimulated, 500 pg/mL final. actives 1.2% (n = 410,000). AID 588855, 2011. Potency, µM (doses to about 46.1 µM), without a hit: at the highest dose activity, negative = inhibition, actives largely listed as inhibitors; also: potency is read from the fitted curve at half-maximal effect; % is scaled to controls: 0 for no effect and ±100 for the full control effect; nearly all actives have a fitted effect of over 65% in size
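First, reporter cells (HEPG2 CAGA-GFP) rested 2 h at 37 degrees C. Next, compounds were pinned in and TGF-beta added to 500 pg/mL final. After 18 h, GFP was imaged per cell and summed per well.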
TDP1 inh: qHTS Assay for Inhibitors of Tyrosyl-DNA Phosphodiesterase (TDP1); Tyrosyl-DNA phosphodiesterase 1 (Homo sapiens), Q9NUW8; recombinant TDP1, AlphaScreen DNA substrate cleavage; Potency, µM (highest dose often 130 µM), inactives show top-dose activity change, negative = inhibition, usual class: inhibitors; actives 0.28% (n = 350,000); AID 485290, 2010; also: potency is read from the fitted curve at half-maximal effect; % is scaled to controls: 0 for no effect and ±100 for the full control effect; nearly all actives have a fitted effect of over 40% in size
Target sequence (Q9NUW8 whole entry, looked up): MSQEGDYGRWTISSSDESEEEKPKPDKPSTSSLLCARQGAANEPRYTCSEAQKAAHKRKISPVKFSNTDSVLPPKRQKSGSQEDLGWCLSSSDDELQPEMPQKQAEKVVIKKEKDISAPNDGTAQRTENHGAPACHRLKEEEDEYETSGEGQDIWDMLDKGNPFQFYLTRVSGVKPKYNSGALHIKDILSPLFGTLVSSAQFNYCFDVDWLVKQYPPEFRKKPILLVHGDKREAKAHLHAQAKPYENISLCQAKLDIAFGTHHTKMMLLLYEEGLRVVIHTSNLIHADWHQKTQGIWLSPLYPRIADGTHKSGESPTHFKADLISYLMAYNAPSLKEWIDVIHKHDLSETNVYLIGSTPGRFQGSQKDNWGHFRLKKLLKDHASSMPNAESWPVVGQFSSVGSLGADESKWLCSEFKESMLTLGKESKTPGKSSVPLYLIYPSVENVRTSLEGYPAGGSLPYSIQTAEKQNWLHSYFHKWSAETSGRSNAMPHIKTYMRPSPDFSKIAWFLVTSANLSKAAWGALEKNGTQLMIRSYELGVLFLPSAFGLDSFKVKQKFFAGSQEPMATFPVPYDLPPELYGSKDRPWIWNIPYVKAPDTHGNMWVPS
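Enzyme-compound mixtures sat 15 min at room temperature, followed by a 5 min reaction with 15 nM final substrate and 10 min with AlphaScreen beads. Recombinant human Tdp1 was used at 1 nM final.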
HepG2 viability: qHTS for Inhibitors of TGF-b: Cytotox Counterscreen; Potency, µM (titrated, usually from 46.1 µM), for inactives: at the top dose activity change, negative = cytotoxicity, most hits filed as cytotoxic; AID 588856, 2011; HepG2 CAGA-GFP viability, ATP luminescence, 18 h; actives 0.76% (n = 410,000); also: potency is read from the fitted curve at half-maximal effect
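CellTiter-Glo luminescence gave cytotoxicity after 18 hours at 37 degrees C. The cells were HepG2 CAGA-GFP in 1% FBS DMEM, stimulated with 500 pg/mL TGF-beta after compound addition. %Activity was normalised to no-cell wells (complete cell-killing) and DMSO (no toxicity), and curves were fitted and classified.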
TDP1 cell noCPT: qHTS for Inhibitors of human tyrosyl-DNA phosphodiesterase 1 (TDP1): qHTS in cells in absence of CPT. DT40 Tdp1-/- hTDP1 cells, no CPT, ATP luminescence, 48 h. Potency, µM (series often up to 46.2 µM), without a hit: top-dose activity change, negative = growth inhibition, most hits filed as inhibitors. actives 15% (n = 420,000). AID 686978, 2013; also: potency is read from the fitted curve at half-maximal effect; % is scaled to controls: 0 for no effect and ±100 for the full control effect; nearly all actives have a fitted effect of over 55% in size
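Chicken DT40 Tdp1-/- cells stably complemented with human TDP1 were seeded at 400 cells/well with DMSO in place of 20 nM camptothecin. After compound pinning, cells grew at least 48 hr at 37 °C; viability read by CellTiter-Glo luminescence.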
IL-1B inflam inh: qHTS for Inhibitors of Inflammasome Signaling: IL-1-beta AlphaLISA Primary Screen | THP-1 LPS/ATP IL-1B secretion, AlphaLISA, 16 h; stronger effect = lower value | activity change, % at 57.5 µM | actives 4.7% (n = 360,000) | AID 743279, 2014; in the data active = activity change below about -50%; inconclusive = mostly about -30% to -49%; also: % is scaled to controls: 0 for no effect and ±100 for the full control effect
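Secreted IL-1B measured by AlphaLISA bead assay after 16 h compound exposure of THP-1 cells; compounds (final up to 57.5 uM) added 1 h before LPS (250 ng/mL) and ATP (1.25 mM) stimulation; lower signal means less secretion.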
An asterisk follows results filed as active; ? = inconclusive; · = no result given; [ ] = dose if it differs, or a comment. Sampled rows, rich in hits. Any-hit rate of the full collection: about 19%. Unless noted, calls follow the shape of the dose curve; as a rule, active = well fitted curve in the direction sought with a large enough effect; inconclusive = small, poorly fitted or top-dose-only effect, or another doubt; inactive = no such curve, though single readings can be large; an effect the other way counts as inactive or inconclusive.

SMILES	TDP1 cell CPT	TGFb SMAD3 inh	TDP1 inh	HepG2 viability	TDP1 cell noCPT	IL-1B inflam inh
O=C1NCCN1CCNc1nc(NCC2CC2)nc2cc(-c3ccccc3)sc12	?	-10%	·	-27%	21µM*	·
S=C(Nc1ccccc1Cl)N1CCCC(c2ccccc2)=N1	?	-14%	4%	-78%	29µM*	·
Cc1ccc(NC(=O)COC(=O)c2nn(-c3ccc(Cl)cc3)cc2O)cc1	-22%	-2%	-14%	-24%	?	-1
O=C(NCc1ccco1)c1cc2nc(-c3cccs3)cc(C(F)(F)F)n2n1	?	-11%	0%	-2%	?	-21
COc1cccc(CNCc2ccc(OC)c3ccccc23)c1OC	21µM*	?	·	-37%	16µM*	-84*
CCN(CC)C(=O)C1=C(C)N(Cc2ccc(OC)cc2)C(=O)C(CC(=O)NCC2CCCCC2)C1 (centres undefined)	?	0%	·	4%	21µM*	-12
Cc1cc(C)cc(OCC(=O)Nc2c(C)ccc3nsnc23)c1	?	5%	2%	-13%	-25%	·
Clc1ccc(OCCCNCc2ccccc2)c(Br)c1	15µM*	?	2%	-105%	16µM*	·
CN(C)CCCNC(=O)c1ccc(-c2nc(-c3ccc(Cl)cc3)cs2)cc1	16µM*	?	2%	16µM*	21µM*	-97*
Cc1cc(OCCCCCn2ccnc2)cc(C)c1Cl	?	?	-2%	-45%	13µM*	-13
Cc1ccccc1C(=O)N1CCN(c2ccc(NC(=O)c3ccco3)cc2Cl)CC1	15µM*	?	5%	-20%	9.2µM*	-89*
COc1ccccc1N1CCN(C(=O)c2c(-c3c(F)cccc3Cl)noc2C)CC1	23µM*	0%	2%	4%	13µM*	45
C=CCC[C@@H](Cc1ccc(F)cc1)C(=O)OC[C@@H](Cc1c[nH]c2ccccc12)NC(=O)[C@H](CC=C)CC(=O)N(CCO)Cc1ccccc1	21µM*	?	4%	-17%	?	?
CCCCS(=O)(=O)N1CCc2nc(COc3ccccc3)c3c(c2C1)CO[C@@H](C)C3	·	·	5%[21 µM]	·	·	·
O=S(=O)(c1ccc(Cl)cc1)c1nc(-c2ccccc2F)oc1NCCCN1CCOCC1	?	1%	9%	-41%	?	-74*
O=C(C1CC1)N1CCN(c2ccc([N+](=O)[O-])cc2-n2cccc2)CC1	12µM*	?	4%	-12%	13µM*	-6
COc1ccc(C2=NOC(Cn3nc(C(=O)NCC4CC4)cc3-c3ccccc3)C2)cc1 (centres undefined)	21µM*	-18%	0%	-18%	?	5
O=C(NCCc1ccccc1)C(=O)NCC(c1cccnc1)N1CCN(c2ccc(F)cc2)CC1 (centres undefined)	15µM*	-14%	4%	-5%	10µM*	·
Cc1ccc2c(c1)-c1nc(-c3ccc(Cl)cc3)cc(-c3coc4ccccc4c3=O)c1CO2	-17%	-2%	2%	-5%	-5%	·
Cc1ccc(/C=N/Nc2cn[nH]c(=O)n2)o1	0%	-6%	0%	-21%	-4%	9
CCOc1cc(CNCc2ccccc2)ccc1OCc1ccc(Cl)cc1	23µM*	?	·	-97%	5.8µM*	-94*
CN(CC(=O)Nc1cccc(F)c1)CC(=O)Nc1ccc(Cl)cc1[N+](=O)[O-]	?	7%	5%	2%	5%	3
O=C(NCCC1=CCCCC1)C1CCN(C(=O)N2CCOc3ccccc32)CC1	?	?	1%	-22%	?	·
COc1ccccc1CNC(=O)C1CCCN(c2nn3cc(-c4ccc(F)cc4)nc3s2)C1 (centres undefined)	?	0%	5%	7%	?	·
CN(Cc1ccccc1)C(=O)C(=O)c1c[nH]c2ccccc12	-17%	-7%	·	-11%	?	-11
SMILES	TDP1 cell CPT	TGFb SMAD3 inh	TDP1 inh	HepG2 viability	TDP1 cell noCPT	IL-1B inflam inh
CCN(CC)CCCNC(=O)C1CCN(S(C)(=O)=O)CC1	2%	0%	5%	9%	-17%	·
COc1ccccc1OCc1nc2ccccc2n1Cc1ccccc1	?	-14%	0%	-6%	16µM*	·
C/C(=N\NC(=O)c1ccccc1)c1ccc(N2CCCCC2)cc1	-12%	13%	0%	-4%	0%	-8
S=C(NCC1CCCO1)N1CCN(c2nc(-c3ccc(Cl)cc3)cs2)CC1 (centres undefined)	16µM*	?	1%	-21%	15µM*	-68*
NC(=O)c1sc2nc3c(cc2c1N)CCCCCC3	?	48%	-5%	30%	?	-97*
O=C(Cc1ccc(Cl)c(Cl)c1)Nc1cccc(S(=O)(=O)N2CCOCC2)c1	?	-9%	-7%	-29%	?	-80*
CCOc1ccc2nc(NC(=O)c3ccccc3)sc2c1	13µM*	-4%	3%[2.28 µM]	-46%	23µM*	·
CCc1ccccc1NC(=O)Cn1c(=O)n(-c2ccc(C)c(C)c2)c(=O)c2oc3ccccc3c21	15µM*	-15%	-3%	-24%	?	·
Cc1ccc2nc(N(CCN(C)C)C(=O)c3ccc4c(c3)OCCO4)sc2c1	-29%	-4%	9%	-17%	-2%	-29
COc1ccc(NS(=O)(=O)c2ccc3[nH]c(=O)ccc3c2)cc1OC	-20%	8%	9%	8%	-30%	·
COc1ccc(-n2nnc(-c3nsc(NC(=O)c4cccc(C)c4)n3)c2C)cc1OC	?	-3%	-8%	1%	?	·
CCN1CCCC(CO)(Cc2ccccc2)C1 (centres undefined)	5%	-30%	-5%	-20%	-7%	5
O=C(Nc1cccc(-c2nc3ccccc3o2)c1)c1cccc2c(Cl)cccc12	·	13%	8%	3%	·	·
O=C(CSc1nc2ccccc2n1Cc1cccc(F)c1)N1CCN(c2ccc(F)cc2)CC1	?	-9%	4%	-13%	?	·
CCOC(=O)c1cc(-c2ccccc2)n(CCC(=O)Nc2cc(C)cc(C)c2)c1C	15µM*	?	3%	-23%	15µM*	·
